Screening data from PubChem BioAssay.
The entries come from a sample that favours hits as a whole.
mHTT-CaM PPI inh: inhibitors of human mutant huntingtin-calmodulin interaction | inhibition, % at 15 µM | AID 1671202 | P42858 | actives 3.6% (n = 190,000) | AlphaScreen His-mHTT/GST-CaM binding, luminescence
Pf apPOL inh: Pf-apPOL DNA polymerase inhibition; inhibition, % at 10 µM; actives 0.25% (n = 210,000); Recombinant Pf-apPOL, molecular beacon fluorescence, 1.5 h
Large screens that a line does not name were inactive. Rule as the data show it: active = inhibition above about 50%; inactive = the rest.

Cc1ccc(C(=O)C(=CN(C)C)Sc2ccc(C(F)(F)F)cn2)cc1	none (no result: mHTT-CaM PPI inh)
O=[N+]([O-])C1=Cc2cc(Br)cc(Br)c2OC1c1ccc2c(c1)OCO2 (centres undefined)	mHTT-CaM PPI inh 84
COc1ccc(-c2c(C)oc3c(CN4CCN(C)CC4)c(O)ccc3c2=O)cc1OC	none
CCC1=NN(C(=O)c2ccc(Cl)cc2)C(O)(c2ccc(Br)cc2)C1 (centres undefined)	mHTT-CaM PPI inh 85
C=CCn1c(-c2ccccc2)csc1=Nc1c(C)n(C)n(-c2ccccc2)c1=O	none
CC(CCc1ccc(O)cc1)Nc1ccc2[nH]ncc2c1 (centres undefined)	none
CCC(=O)Nc1nc(C)c(-c2csc(Nc3cc(C)ccn3)n2)s1	none
CCN1C=C(Cc2ccccc2C)C2=C(C1)C(c1ccccc1C)C(C#N)=C(N)O2 (centres undefined)	mHTT-CaM PPI inh 64
CCC(=O)N1CCc2sc(C(=O)NCc3ccccn3)cc2C1	none
Cc1cccc(NC2=C(N3CCOCC3)C(=O)c3ccccc3C2=O)c1	none
Cc1nn2c3ccccc3n(C)c2c1C=O	none
N#CC(c1ccccc1O)N1N=C(c2ccccc2)CC1c1ccccc1 (centres undefined)	mHTT-CaM PPI inh 92
CC(=O)Nc1ccc2c(c1)C1C=CCC1C(c1ccccc1[N+](=O)[O-])N2 (centres undefined)	mHTT-CaM PPI inh 65
CN(C)c1ccc(C2C3=C(CCCC3=O)Nc3nc(SCc4ccccc4F)[nH]c(=O)c32)cc1 (centres undefined)	mHTT-CaM PPI inh 52
COc1cc(C2Nc3c(F)cccc3C3C=CCC32)cc(Br)c1OC (centres undefined)	none
O=C(Nc1cccc(N2CCCN(Cc3cc(F)cc(F)c3)C2=O)c1)C1CCCC1	none
Cc1ccc(CNC(=O)c2cc(NC(=O)C(C)C)cc3nc(C)ccc23)cc1	none
Cc1ccc(NCN2C(=O)C3CC=C(Cl)CC3C2=O)cc1 (centres undefined)	mHTT-CaM PPI inh 64
O=C(NCCCc1ccccc1)C1CCCN(c2cn[nH]c(=O)c2)C1 (centres undefined)	none
COc1ccc(C2C=C(c3ccc(F)cc3)Nc3nnnn32)cc1 (centres undefined)	none
CCC(C)Sc1nc2c(c(=O)n1-c1ccccc1)SCC2 (centres undefined)	none
COc1ccc(-c2cn3c(n2)c(=C2CCCN2)c(=O)n3-c2ccccc2)cc1	mHTT-CaM PPI inh 63
Cc1cc(N2Cc3ccccc3C2)ccc1C=O	mHTT-CaM PPI inh 82
Cc1ccc(NC(=O)N2CCCC(CCC(=O)N3CCOCC3)C2)cc1 (centres undefined)	none
Nc1ccc(Nc2ccccc2)c(Cl)c1	none
Cc1cccc(/C=C2\N=C(c3cccc(I)c3)OC2=O)c1	none
CC(=O)Nc1ccc(C(=O)NCc2cccc(F)c2)c(N2CCOCC2)c1	none
CN(CC(=O)N1N=C(c2cccn2C)CC1c1ccc(Cl)cc1)C(=O)C1CCC1 (centres undefined)	none
O=C(NC1CCCC1)C1CCCN(c2ncc(-c3ccc(F)cc3)cn2)C1 (centres undefined)	none
CCOc1ccc(C(=O)NCc2ccccc2)cc1	none
CCOC(=O)CNC(=O)N1CCC(n2c(-c3ccc(C)cc3)nc3cccnc32)C1 (centres undefined)	none
CCN1C=C(Cc2ccc(F)cc2)C2=C(C1)C(c1ccc(F)cc1)C(C#N)=C(N)O2 (centres undefined)	mHTT-CaM PPI inh 85
NC(=O)c1ccc(N=c2oc3c(Cl)cc(Cl)cc3cc2C(N)=O)cc1	none
O=C(c1ccc2ccccc2n1)N1CC2CN(S(=O)(=O)c3ccccc3)CC(C1)O2	none
Cc1ccccc1C(=O)N1CCC(COc2ccccc2C(=O)NC(C)C)CC1	none
CCN(CC)c1ccc(Nc2nc(-c3ccccn3)cs2)cc1	mHTT-CaM PPI inh 100
CN(CCc1ccccc1)c1cc2c(c3c1ccn3C)C1CCC2O1 (centres undefined)	mHTT-CaM PPI inh 99
CSc1ccc(C2Nc3ccccc3NC3=C2C(=O)CC(c2ccccc2)C3)cc1 (centres undefined)	none
Cc1cc(C)n(C(=O)c2ccc(COc3ccc(F)cc3)o2)n1	none
Cc1ccccc1CN1C(=O)C(=O)c2ccccc21	none
COCCCNC(=O)CN1C(=O)/C(=C/c2ccc(C(F)(F)F)cc2)Sc2ccccc21	mHTT-CaM PPI inh 56
Cc1ccc(NC(=O)C2(S(=O)(=O)c3ccc(Cl)cc3)CC2)cc1F	Pf apPOL inh 84
CC(=O)Nc1ccc2c(c1)C1C=CCC1C(C(=O)O)N2 (centres undefined)	mHTT-CaM PPI inh 89
Cc1cccc(Cn2c3c(c(C)c2C(=O)NCc2ccccn2)CCCC3)c1	mHTT-CaM PPI inh 86
CC1Cc2ccccc2N1C(=O)Cc1cc(-c2ccco2)on1 (centres undefined)	none
O=C(COc1ccccc1N1C(=O)C2C3C=CC(C4CC34)C2C1=O)c1ccc(F)cc1 (centres undefined)	none
CN1CCOc2ccc(NC(=O)C3CCCO3)cc2C1=O (centres undefined)	none
NCCc1nc(-c2ccc(C(F)(F)F)cc2)no1	none
CC(=O)Nc1cccc(NC(=O)c2ccccc2[N+](=O)[O-])c1	none
NC(=O)c1ccc2c(c1)n(Cc1ccc(F)cc1)c(=O)c1ccnn12	none
COc1cc(C(=O)Nc2ccc(S(=O)(=O)Nc3ncccn3)cc2)cc(OC)c1OC	none
O=C(Nc1cccc(F)c1)N1CCC2(CC1)Nc1cccnc1NC2=NCc1ccccc1	mHTT-CaM PPI inh 99
Nc1ccc2[nH]c3ccccc3c2c1	mHTT-CaM PPI inh 99
O=C1CSC(c2ccccc2)N1c1ccc(Oc2ccccc2)cc1 (centres undefined)	mHTT-CaM PPI inh 78
COc1cc(/C=C2\C(=O)ON=C2C)cc(Cl)c1O	none
COc1cccc(CN2CCC(C(=O)N3CCN(c4cccc(C)c4C)CC3)CC2)c1	none
CCCN1C(=O)Cc2cc(C(=O)N3CCOCC3)ccc21	none
Cc1cccnc1NC(=O)Cn1cnc2scc(-c3ccccc3)c2c1=O	none
COCCN=C1Nc2ccccc2NC12CCCN(C(=O)Nc1ccc(C)cc1C)C2 (centres undefined)	mHTT-CaM PPI inh 100
COc1cccc2cc(-c3nc4ccccc4[nH]3)c(=Nc3ccc(C(N)=O)cc3)oc12	none
O=C1CC(c2ccc(Cl)cc2)CC2=C1C(c1cccc([N+](=O)[O-])c1)Nc1ccccc1N2 (centres undefined)	mHTT-CaM PPI inh 62
CC(=O)Nc1ccc(-c2noc(C3CCCN(C(=O)c4cc5ccccc5[nH]4)C3)n2)cc1 (centres undefined)	none
CC(C)C(=O)OCCCN1C(=O)CCC12CCC(c1ccccc1)CC2 (centres undefined)	mHTT-CaM PPI inh 70
Cc1nc2c(C(=O)NCC3CCCO3)cnn2c(C)c1Cc1cccc(Br)c1 (centres undefined)	mHTT-CaM PPI inh 96.0
COc1ccc(-c2cc(-c3c(O)c(OC)c4occc4c3OC)[nH]n2)cc1OC	mHTT-CaM PPI inh 86
Cn1c(SCC(=O)NN2CC(=O)N(c3cccc(Cl)c3)CC2=O)nnc1-c1ccncc1	none (no result: mHTT-CaM PPI inh)
NC(=O)c1ccc(-c2nnc(Nc3ccc(C(=O)Nc4ccccc4)cc3)c3ccccc23)cc1	mHTT-CaM PPI inh 87.2
Cc1[nH]c2ccccc2c1C(=O)CN1CCCCC1	none
CC1CCN(Cc2csc(N3CCN(C(=O)COc4ccc(F)cc4)CC3)n2)CC1	none
Cc1ccnc(NC(=O)c2cccc(Cl)c2)c1	none
Cc1noc(-c2ccccc2Cl)c1C(=O)NCc1ccsc1	none
O=[N+]([O-])c1ccc(C2Nc3c(cccc3[N+](=O)[O-])C3C=CCC32)cc1 (centres undefined)	none
Cc1ccc(N(Cc2ccc(C(=O)Nc3cccc(F)c3)cc2)S(C)(=O)=O)cc1C	none
CC1C(=O)N(Cc2cn(Cc3ccco3)nn2)CCS(=O)(=O)N1Cc1ccc(-c2ccncc2)cc1 (centres undefined)	none
CCOc1ccc(C(=O)N2CCN=C2N2CCC(C)CC2)cc1	none
O=C(CCC1CCCN(C(=O)Nc2ccccc2F)C1)NC1CCCC1 (centres undefined)	none
Cc1cccc(-c2noc(C3CCCN3C(=O)Nc3ccccc3)n2)c1 (centres undefined)	none
O=C(CSc1ccc(Cl)cc1)Nc1cccc([N+](=O)[O-])c1	none
O=C1/C(=C/c2cccc([N+](=O)[O-])c2O)Sc2ccccc21	none
Cc1[nH]nc(-c2ccc(O)c(C)c2O)c1Oc1ccc(F)cc1	mHTT-CaM PPI inh 55.3
CC(=O)N1CCN(c2nc3c(s2)CC(C(=O)N2CCC(C)CC2)CC3)CC1 (centres undefined)	none
